Test results reported in PubChem BioAssay AID624504 (Sanford-Burnham Center for Chemical Genomics, 2012).
The whole screen tested about 5,000 compounds, of which about 3,900 (78%) were called active. No stated cut-off is given here; in the data, active means inhibition above about 22%; inactive means the rest. The set was probably picked from earlier hits. Not all results are given here.

Experiment: fluorescence retest of MPTP screen hits in isolated mitochondria, single concentration (AID 624504);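 further: 0% = DMSO vehicle and 100% = positive control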
Conditions: membrane potential, Rhodamine 123 fluorescence, at 10 µM, active compounds read high
For `Oc1c(Br)cccc1/C=N/Nc1c(F)c(F)c(F)c(F)c1F`, the inhibition was 72.3% (active).
With `Cc1ccc2nnn(Cc3cccc(C(C)(C)C)c3O)c2c1` the inhibition was 98.9% (active).
For `S=C(Nc1ccccc1)Nc1ccc2ccccc2c1`, the inhibition was 89.2% (active).
In the case of `C=CCC1(CC=C)CCCN1C(=O)c1cc(COc2ccc(-n3cncn3)cc2)on1`, the inhibition is reported as 103% (active).
With `CCCCCCc1cc2cc(-c3nnc(-c4ccccc4)o3)c(=O)oc2cc1O` the inhibition was 1.15% (inactive).
With `COc1ccc(NS(=O)(=O)c2ccc(Oc3c(C#N)cccc3C#N)cc2)cc1` the inhibition was 75.8% (active).
In the case of `CC(=O)c1c(C)[nH]c(C(=O)OCC(=O)Nc2sc3c(c2C#N)CCCC3)c1C`, the inhibition is reported as 82.4% (active).
For `O=C(Nc1nnc(S(=O)(=O)N2CCCCCC2)s1)c1cccc(Br)c1`, the inhibition was 99.7% (active).
With `COc1ccc(CNc2ncnc3ccccc23)cc1` the inhibition was 71.8% (active).
In the case of `COc1ccc2c(c1)c(=Cc1ccc(N(C)C)cc1)c1cc(-c3ccccc3)[n+](C)n12`, the inhibition is reported as 79.7% (active).
For `Cc1ccc(S(=O)(=O)N(CC(=O)Nc2cccc([N+](=O)[O-])c2)Cc2ccc(Cl)cc2)cc1`, the inhibition was 88.5% (active).
For `Brc1ccc(CSc2ccc(-c3ccco3)nn2)cc1`, the inhibition was -1.72% (inactive).
With `COc1cc2c3c(c1)/C(=C1/SC(=S)NC1=O)C(=O)N3C(C)(C)C=C2C` the inhibition was 49.1% (active).
For `O=[N+]([O-])c1ccc(NS(=O)(=O)c2ccccc2)c(Cl)c1`, the inhibition was 97.2% (active).
For `S=C(Nc1cccc(Cl)c1)Nc1ccc2c(c1)OCCO2`, the inhibition was 100% (active).
In the case of `S=C(NCc1ccc(Cl)cc1)NC12CC3CC(CC(C3)C1)C2`, the inhibition is reported as 83.4% (active).
With `O=c1c(-c2ccc3c(c2)OCCO3)c(C(F)(F)F)oc2cc(O)cc(O)c12` the inhibition was 80.7% (active).
For `CC1=C/C(=N\OS(=O)(=O)c2ccccc2)C=CC1=O`, the inhibition was 92.7% (active).
For `COc1cccc(CNc2nc(NCc3ccccc3OC)nc3ccsc23)c1`, the inhibition was 121% (active).
For `S=C(Nc1cccc(Br)c1)N1CCn2cccc2C1c1cccnc1` (stereo not drawn), the inhibition was 94.4% (active).
In the case of `CCc1cc2c(NC3CCCC3)ncnc2s1`, the inhibition is reported as 59.8% (active).
In the case of `O=C(Nc1nnc(SCc2c(Cl)cccc2Cl)s1)c1cccc([N+](=O)[O-])c1`, the inhibition is reported as 82.1% (active).
In the case of `CC(=O)c1c(C)[nH]c(C(=O)COC(=O)c2cccc(S(=O)(=O)N(C)c3ccccc3)c2)c1C`, the inhibition is reported as 90.1% (active).
With `N=c1n(Cc2ccc(Cl)cc2)c2ccccc2n1CC(O)c1ccco1` (stereo not drawn) the inhibition was 4.39% (inactive).
In the case of `O=C(/C(=C/c1cccc(Cl)c1)c1nc2ccccc2[nH]1)c1ccccc1`, the inhibition is reported as 77.4% (active).
For `CCC(C)(C)c1ccc(Oc2ccc(NC(=O)COC(=O)C3=COCCO3)cc2)cc1`, the inhibition was 55.3% (active).
For `COc1cc(NS(=O)(=O)c2ccc(NC(C)=O)cc2)cc(OC)c1`, the inhibition was 47.9% (active).
With `CCCc1[nH]nc2c1C(c1c(C)nn(-c3ccccc3)c1Cl)C(C#N)=C(N)O2` (stereo not drawn) the inhibition was -3.33% (inactive).
With `COc1cccc(CNS(=O)(=O)c2ccc3c(c2)CC(C)N3C(=O)C2CCC2)c1` (stereo not drawn) the inhibition was 91.1% (active).
With `COc1ccc(Br)cc1C(=O)NC(=S)Nc1cc(-c2nc3ccccc3[nH]2)ccc1C` the inhibition was 51% (active).
For `CCCc1nc2scc(-c3ccc(C)cc3)c2c(=O)n1N`, the inhibition was 20.9% (active).
With `CN(C)Cc1ccc(F)cc1Sc1cc(Cl)ccc1Cl` the inhibition was -3.35% (inactive).
In the case of `CCCCCCCCCCCCN1C(=O)CSC1c1cccnc1` (stereo not drawn), the inhibition is reported as 19.9% (inactive).
With `Cc1ccc(C)c(NC(=S)NNC(=S)Nc2ccc(C(C)C)cc2)c1` the inhibition was 85.3% (active).
For `O=C(NNc1ccccc1Cl)C(O)(c1cccc(C(F)(F)F)c1)c1cccc(C(F)(F)F)c1`, the inhibition was 83.9% (active).
With `C=CC[n+]1c(-c2ccc(C)cc2)csc1NNC(=O)Nc1ccccc1` the inhibition was 83.2% (active).
In the case of `CCCCOC(=O)CNc1nnc(SCC(=O)OCC)[nH]c1=O`, the inhibition is reported as -7.97% (inactive).
In the case of `N#Cc1ccc(C(=O)Nc2nc(-c3cccs3)c(C(=O)C(F)(F)F)s2)cc1`, the inhibition is reported as 109% (active).
In the case of `Cc1ccc(NC(=S)NC(NC(=O)Cc2cccc3ccccc23)C(Cl)(Cl)Cl)cc1` (stereo not drawn), the inhibition is reported as 70.9% (active).
With `COCCn1c(CN2CCC(Cc3ccccc3)CC2)nc2c1c(=O)n(C)c(=O)n2C` the inhibition was 10.1% (inactive).
In the case of `O=C(Nc1nnc(SCc2ccc(Cl)cc2Cl)s1)C1COc2ccccc2O1` (stereo not drawn), the inhibition is reported as 72.7% (active).
In the case of `O=C(Nc1nc2ccc([N+](=O)[O-])cc2s1)c1ccc(S(=O)(=O)N2CCCc3ccccc32)cc1`, the inhibition is reported as 74.7% (active).
With `CCOC(=O)c1ccc(NC(=O)Cn2cnc3cc(C)c(C)cc32)cc1` the inhibition was 88.8% (active).
For `O=C(Nc1cccc(F)c1)c1coc(=O)c(Br)c1`, the inhibition was 77.9% (active).
For `CCSc1nsc(NC(=O)Nc2cccc(C(C)=O)c2)n1`, the inhibition was 83.6% (active).
With `Cc1cccc(NC(=S)Nc2ccc(Br)cc2)c1` the inhibition was 102% (active).
For `O=C(c1ccc(Cl)cc1)c1ccc(OCC(O)CN2CCCCC2)cc1` (stereo not drawn), the inhibition was -2.35% (inactive).
With `Cc1ccc(NC(=O)Nc2cc(-c3ccccc3)nn2C)cc1Cl` the inhibition was 69.1% (active).
In the case of `CS(=O)(=O)c1sc(C(=O)NC(=S)Nc2ccc(OC(F)(F)F)cc2)c2c1C=CCC2`, the inhibition is reported as 71.2% (active).
In the case of `O=C(Nc1ccc(Cl)cc1)Nc1ccc(Oc2cccnc2)nc1`, the inhibition is reported as 94.2% (active).
With `COc1ccc(-c2nc3cc(C)ccn3c2NC2CCCCC2)cc1SC1CCCCC1` the inhibition was 77.5% (active).
In the case of `CC(=N\NC(=O)c1cc(Br)ccc1O)/C(=N/O)C(=O)Nc1ccccc1`, the inhibition is reported as 78.4% (active).
For `Clc1ccc(-c2cc(C3CCNCC3)[nH]n2)c(Cl)c1`, the inhibition was -10.4% (inactive).
In the case of `O=C(c1ccncc1)N1CCN(S(=O)(=O)c2cc(C(F)(F)F)cc(C(F)(F)F)c2)CC1`, the inhibition is reported as 99.7% (active).
For `O=C(Nc1ccc(Cl)cc1)Nc1nnc(/C=C/c2ccccc2)s1`, the inhibition was 67% (active).
With `CCNCCC(=O)N1c2ccccc2Sc2ccc(NC(=O)OCC)cc21` the inhibition was -7.23% (inactive).
For `Cc1nc2nc(SCC(=O)Nc3cccc(F)c3)[nH]c2cc1Br`, the inhibition was 81.1% (active).
With `Cc1nc(CNS(=O)(=O)c2ccc(Oc3ccccc3)cc2)cs1` the inhibition was 88.2% (active).
For `O=C(/C=C/c1ccc(F)cc1)Nc1cccc(S(=O)(=O)Nc2cccc(C(F)(F)F)c2)c1`, the inhibition was 69.5% (active).
In the case of `COC(=O)c1sccc1NC(=O)CSc1ccccc1NS(=O)(=O)c1cc(Cl)ccc1Cl`, the inhibition is reported as 90.9% (active).
With `CCOC(=O)c1cc2cc(-c3c(C(=O)OCC)oc4cc(O)cc(O)c4c3=O)ccc2o1` the inhibition was 47.3% (active).
For `Cc1ccc(-c2nc(-c3cccnc3)sc2CC(=O)Nc2ccc(C)c(Cl)c2)cc1`, the inhibition was 90.8% (active).
In the case of `CCc1ccc(Nc2n[n+](-c3ccccc3)c(-c3cccc(Cl)c3Cl)s2)cc1`, the inhibition is reported as 86.2% (active).
For `CN(C(=O)Nc1ccc(Cl)cc1)n1cnc2ccccc2c1=O`, the inhibition was 89.2% (active).
In the case of `FC(F)(F)Oc1ccc(NC(=S)NCc2ccccc2)cc1`, the inhibition is reported as 90.9% (active).
With `COc1cc(NC(=O)c2ccccc2NS(=O)(=O)c2ccc(Cl)s2)cc(OC)c1` the inhibition was 75.8% (active).
In the case of `O=C(Cc1ccc(Cl)c(Cl)c1)Nc1ccc(SC(F)F)cc1`, the inhibition is reported as 73.8% (active).
With `NC(N)=N/N=C/c1ccc(Cl)c([N+](=O)[O-])c1` the inhibition was -8.15% (inactive).
For `O=C1CCCN1CCCNC(=S)Nc1ccc(F)c(Cl)c1`, the inhibition was 90.3% (active).
In the case of `CC(C)(C)c1ccc(SCCc2ccncc2)cc1`, the inhibition is reported as 98.5% (active).
For `CSc1nsc(NC(=O)Nc2ccccc2)n1`, the inhibition was 89.7% (active).
With `Cc1cc(C)c(NC(=O)C[N+](C)(C)CC(O)COc2cccc3ccccc23)c(C)c1` (stereo not drawn) the inhibition was -17% (inactive).
In the case of `Cc1ccc(NC(=O)COc2ccc(-n3ccnc3)cc2)cc1Cl`, the inhibition is reported as 94.1% (active).
For `c1ccc2c(c1)C(=NC1CCCCC1)NC2=NC1CCCCC1`, the inhibition was 92.1% (active).
In the case of `Cc1ccc(-c2nc(COC(=O)c3c(C)noc3C)cs2)cc1`, the inhibition is reported as 23.4% (active).
For `Cc1cc(C=O)c(C)n1-c1ccc(NC2CCCCC2)c([N+](=O)[O-])c1`, the inhibition was 41.9% (active).
For `O=C(NCCNc1ccc([N+](=O)[O-])cc1)c1cccc2c(Br)cccc12`, the inhibition was 84.9% (active).
For `O=C(Cc1ccc(-n2c(=O)[nH]c3ccccc3c2=O)cc1)N1CCN(c2cccc(Cl)c2)CC1`, the inhibition was 49.8% (active).
For `COc1ccc(/C=C(/CC(=O)Nc2ccc(C)cc2)c2nc3ccccc3s2)cc1`, the inhibition was -7.49% (inactive).
With `COc1ccc(CCNc2cc(N3CCN(C(=O)c4ccccc4OC)CC3)ccc2[N+](=O)[O-])cc1OC` the inhibition was 47.7% (active).
For `S=C(NCc1ccc(Cl)cc1)NC1CCCCC1`, the inhibition was 92.6% (active).
In the case of `Oc1c(Cl)cc(Cl)c(Cl)c1Cc1c(O)c(Cl)cc(Cl)c1Cl`, the inhibition is reported as 16.1% (inactive).
For `O=C(Cc1c(F)cccc1Cl)Nc1ncc([N+](=O)[O-])s1`, the inhibition was 98.1% (active).
In the case of `CCCOc1ccc(C(=O)C(CCC(CNCC)C(=O)c2ccc(OCCC)cc2)CNCC)cc1` (stereo not drawn), the inhibition is reported as -13.8% (inactive).
With `FC(F)(F)COc1nc(N2CCCCC2)nc(N2CCNCC2)n1` the inhibition was -11.8% (inactive).
With `Cc1cccc(-c2nc3ccc(C(=O)NCCN4CCN(C)CC4)cc3nc2-c2cccc(C)c2)c1` the inhibition was -16.4% (inactive).
For `O=C(Nc1cccc(S(=O)(=O)Nc2ccc(Cl)cc2)c1)c1ccc2c(c1)OCCO2`, the inhibition was 80.9% (active).
For `N#C/C(=C(/O)Cc1cccc2ccccc12)c1nc2ccccc2s1`, the inhibition was 69.1% (active).
For `Cc1ccc(-c2noc(CCC(=O)Nc3ccccc3N3CCN(C)CC3)n2)cc1`, the inhibition was -2.79% (inactive).
In the case of `O=C(c1cc(-c2cccc(O)c2)on1)N1CCc2ccccc2C1`, the inhibition is reported as 33.5% (active).
In the case of `Cc1c(NC(=S)NCc2ccc(F)cc2)cccc1[N+](=O)[O-]`, the inhibition is reported as 78.8% (active).
With `Cc1ccccc1C(=O)NC(=S)Nc1ccc(N2CCN(C(=O)c3ccccc3)CC2)cc1` the inhibition was 81.8% (active).
With `N#CCCN(C(=S)Nc1ccc(Cl)c(Cl)c1)C1CCCCC1` the inhibition was 91.7% (active).
